# Activity calls are given as the source filed them. Rule for the calls: active = hit-call score of the fitted dose curve at least 0.9, where 1 is the maximum; inactive = score below 0.9.
# Read-out: Interleukin-1 alpha (IL1a), IL1A (gene 3552)
# Assay: BSK_KF3CT_IL1a: BioMAP Diversity Plus: KF3CT Assay for Interleukin-1 alpha (IL1a) Biomarker Activity (AID 2283070)
# Settings: primary human keratinocytes with fibroblasts; actives raise or lower the signal
# Procedure: BSK_KF3CT is a cell-based, multiplexed-readout assay that uses keratinocytes and foreskin fibroblasts, a human skin primary cell co-culture, with measurements taken at 24 hours after chemical dosing in a 96-well plate.BSK_KF3CT_IL1a is an assay component measured in the BSK_KF3CT assay. It measures IL-1a antibody related to regulation of gene expression using ELISA technology.Data from the assay component BSK_KF3CT_IL1a was analyzed into 1 assay endpoint. This assay endpoint, BSK_KF3CT_IL1a, was analyzed with bidirectional fitting relative to DMSO as the negative control and baseline of activity. Using a type of binding reporter, gain or loss-of-signal activity can be used to understand changes in the signaling as they relate to the gene IL1A. Furthermore, this assay endpoint can be referred to as a primary readout, because this assay has produced multiple assay endpoints where this one serves a signaling function. To generalize the intended target to other relatable targets, this assay endpoint is annotated to the cytokine intended target family, where the subfamily is interleukins.
# The levels of cell surface (or secreted, indicated by the prefix "s") biomarker endpoints were measured by ELISA. Overt cytotoxicity to cells in confluent adherent cultures (all systems other than the BT system) was assessed by measuring total protein levels using sulforhodamine B (SRB) staining in parallel cultures at the time of biomarker measurements, indicated as SRB endpoints. For proliferation assays for adherent cell types, individual cell types are cultured at sub-confluence and relative cell numbers quantified by SRB staining at time points optimized for each system (48 h: 3C and CASM3C systems; 72 h: BT and HDF3CGF systems; 96 h: SAg system). SRB was performed by staining cells with 0.1% SRB after fixation with 10% TCA and reading wells at 560 nm.Viability and proliferation of PBMC (T cells) was quantified by Alamar Blue reduction for the SAg and BT systems. For PBMC viability (referred to as PBMC Cytotoxicity within the assay endpoint names), cells were plated (75,000/well in a 96-well plate) and then chemical samples added for 1 h before addition of activators, SEB and TSST-1 (20 ng/mL final concentration each). Cells were incubated for 90 h. Then, Alamar Blue (20 uL/well) (Invitrogen, Cat DAL1100) was added for 6 h, and the plates were read with a fluorescence microplate reader at 546/580 nm (excitation/emission). For PBMC proliferation, cells were plated and activated as above but incubated for only 16 h prior to addition of Alamar Blue. Plates were read after 6 h.
Structure (SMILES),outcome,AC50
O=C1NC(=O)C(c2ccccc2)(c2ccccc2)N1,inactive,
CCCCC(CC)COC(=O)CCCCCCCC(=O)OCC(CC)CCCC (stereo not given),inactive,
CCC(C)N(C)C(=O)c1cc2ccccc2c(-c2ccccc2Cl)n1 (stereo not given),inactive,
CN(C)CCCN(C)CCCN(C)C,inactive,
NCCOCCOCCN,inactive,
Cc1cn([C@H]2C=C[C@@H](CO)O2)c(=O)[nH]c1=O,inactive,
CSc1ccc(Oc2ccc(S(N)(=O)=O)cc2CN(C)C)cc1C,inactive,
CC(C)(O)c1ccc(CNC(=O)c2cccnc2Oc2ccc(F)cc2)cc1,inactive,
Cc1cc(Cc2ccc(N)c(C)c2)ccc1N,inactive,
CC1=C(C)S(=O)(=O)CCS1(=O)=O,inactive,
C=CCCCCCCCCCCCC,inactive,
NC=O,inactive,
S=c1[nH]c2ccccc2s1,inactive,
O=C(NS(=O)(=O)/C=C/c1cccs1)c1ccc(F)cc1Br,,2.09 µM (active)
O=Cc1ccccc1C=O,inactive,
CCCCC(CC)COP(=O)(OCC(CC)CCCC)OCC(CC)CCCC (stereo not given),inactive,
O=NO,inactive,
Nc1nc(Cl)nc2c1ncn2[C@H]1C[C@H](O)[C@@H](CO)O1,inactive,
CCCCCCCCCCCCCCCCO,inactive,
C/C=C/C=C/C(=O)O,inactive,

Structure (SMILES),outcome,AC50
Cc1c(C)c2c(c(C)c1O)CCC(C)(COc1ccc(CC3SC(=O)NC3=O)cc1)O2 (stereo not given),,29.5 µM (active)
CC(N)=O,inactive,
c1ccc2occc2c1,inactive,
CC(C)(C)c1ccccc1,inactive,
CS(=O)(=O)c1ccc([C@@H](C[C@H]2CCC(=O)C2)C(=O)Nc2cnccn2)cc1Cl,inactive,
CCOCCOCCO,inactive,
COC(=O)CCC(=O)OC,inactive,
CCCCCCCCCCCCCCOS(=O)(=O)O,,10.3 µM (active)
CCCCOC(=O)CCCCC(=O)OCCCC,inactive,
CCCC(=O)O,inactive,
CC(=O)CC(c1ccccc1)c1c(O)c2ccccc2oc1=O (stereo not given),inactive,
Cc1cc(SC2=C(O)C[C@@](CCc3ccc(N)cc3)(C(C)C)OC2=O)c(C(C)(C)C)cc1CO,inactive,
CC(C)NCC(O)c1ccc(O)c(O)c1 (stereo not given),inactive,
COc1ccc(OC(F)(F)F)cc1CN[C@H]1CCCN[C@H]1c1ccccc1,inactive,
C/C=C/c1ccc(OC)cc1,inactive,
CC1(C)C(=O)NC(=O)N1CO,inactive,
Cn1cnc2c1c(=O)[nH]c(=O)n2C,inactive,
O=C1c2c(O)cccc2Cc2cccc(O)c21,,18.9 µM (active)
OCC(O)CO,inactive,
COc1ccc(C(=O)Nc2nc3ccccc3c(NCc3ccccc3)c2C#N)cc1,inactive,
